# Screening results from PubChem BioAssay.
# PGE2 EP2 inh = blocks the human prostaglandin E2 receptor EP2; C6 glioma cells expressing human EP2, cAMP TR-FRET; cells stimulated with saturating PGE2; inhibition, % at 25 µM; 260,000 tested, 0.52% active;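 active = percent inhibition above 40 after rounding to a whole number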;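 also: rat C6 glioma host cells with rolipram phosphodiesterase inhibitor present; the protocol text gives 20 µM as final concentration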
# EP2 modulator = modulates human prostaglandin E2 receptor EP2 signaling; P43116; EP2-expressing cells, cAMP HTRF FRET, PGE2 co-stimulation; induction, % at 25 µM; 260,000 tested, 0.83% active;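 active = compounds whose cAMP rise, as percent of the full-agonist control response, exceeds 60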;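 also: rat C6 glioma line stably carrying human EP2 under a CMV promoter; the protocol text gives 20 µM as final concentration; 100% = response of wells given 1 µM PGE2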
# CHT PAM = allosterically activates the human high affinity choline transporter; 310,000 tested, 0.49% active; B-score at 10 µM; CHT-expressing cells, membrane potential dye, choline EC20; stronger effect = higher value; LV-AA mutant CHT in HEK293 cells;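 active = initial fluorescence not abnormally high and integrated response B-score, plate-corrected, over 3 SD above library mean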
# Target sequence (Q9GZV3 whole entry, looked up): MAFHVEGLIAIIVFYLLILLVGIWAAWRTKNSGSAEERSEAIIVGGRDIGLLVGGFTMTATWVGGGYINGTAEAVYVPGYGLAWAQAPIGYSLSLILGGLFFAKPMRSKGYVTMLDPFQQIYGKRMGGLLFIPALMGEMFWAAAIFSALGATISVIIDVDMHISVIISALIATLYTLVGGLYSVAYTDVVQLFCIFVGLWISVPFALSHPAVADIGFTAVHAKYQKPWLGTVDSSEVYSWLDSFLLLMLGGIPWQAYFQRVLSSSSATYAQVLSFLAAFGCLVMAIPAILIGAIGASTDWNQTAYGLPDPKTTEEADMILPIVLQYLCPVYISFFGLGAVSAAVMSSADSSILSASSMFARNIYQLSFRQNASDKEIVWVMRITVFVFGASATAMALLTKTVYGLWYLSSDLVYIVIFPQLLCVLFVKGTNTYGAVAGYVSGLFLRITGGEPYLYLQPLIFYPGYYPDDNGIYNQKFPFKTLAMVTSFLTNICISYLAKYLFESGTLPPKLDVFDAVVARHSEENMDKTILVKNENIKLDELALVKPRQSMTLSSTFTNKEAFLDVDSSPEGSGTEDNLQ
# CHT block = inhibitors of human choline transporter CHT | CHT-expressing cells, membrane potential dye, choline response; stronger effect = lower value | B-score at 10 µM | 310,000 tested, 0.86% active | AID 488975;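 active = B-score over 3 SD under the library average, and starting fluorescence ratio not unusually high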;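 also: choline stimulus applied at its EC90 after an EC20 pre-addition; B-score computed on integrated fluorescence ratio after choline addition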
# CHT inh conf = confirmation of human choline transporter CHT inhibitors; AID 493221; shares compounds with CHT block; 2,400 tested, 70% active; CHT-expressing cells, choline membrane potential dye; LV-to-AA substituted CHT, HEK293 cells; CHT activity remaining % of control (stronger effect = lower value), % at 10 µM;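 active = choline transporter activity left, mean of duplicates at 10 µM, below buffer-only control mean minus 3 SD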;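 also: depolarization triggered by choline at its EC90 following an EC20 pre-addition; 0% = hemicholinium-3 full block and 100% = buffer-only control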
# HEK293 CHT ctr = counter-screen for CHT inhibitors: effect in parental HEK293 cells. shares compounds with CHT block. membrane potential dye, choline response; active = decrease or increase beyond buffer ±3SD. membrane potential ratio readout (active if shifted either direction beyond buffer ±3SD; no single direction) at 10 µM. 2,400 tested, 4% active;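 also: parental cells lack the transporter so any hit is non-specific; ratio is peak minus trough fluorescence over baseline after EC90 choline challenge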
# Numbers without * were called inactive; i = inactive; . = no result shown. In the library only some 2% were active in any assay of this set; here they are far more common.
SMILES,PGE2 EP2 inh,EP2 modulator,CHT PAM,CHT block,CHT inh conf,HEK293 CHT ctr
Cc1cc(C)c2ccc(SCC(=O)NCc3ccccc3)nc2n1,7,-6,.,.,.,.
Cc1cccc(NS(=O)(=O)c2cccc(C(=O)NCC(c3ccco3)N3CCCCC3)c2)c1 (stereo unspecified),.,.,i,-6.7*,14%*,i
COc1ccc(CN2CCC(O)(c3ccccc3F)CC2)cc1Cc1c(C)n[nH]c1C,0,-63,.,.,.,.
CCOC(=O)c1cn(CC#N)c2cc(F)c(F)cc2c1=O,6,32,i,i,.,.
O=C(NC1CCCC1)c1ccc(COc2ccccc2Br)o1,.,.,i,-5.1*,i,i
CC(CC1C(C#N)=C(N)SC(N)=C1C#N)c1ccccc1 (stereo unspecified),16,-29,i,-5.3*,i,i
Cc1ccc(N(C(=O)c2cnccn2)C(C(=O)NC2CCCCC2)c2cccs2)cc1 (stereo unspecified),9,17,.,.,.,.
CCn1c(=N)n(CC(=O)c2ccc(Cl)c(Cl)c2)c2ccccc21,.,.,i,i,.,.
O=C(c1ccc(OC2CSC2)cc1)N1CCn2c(nnc2C2CC2)C1,10,-62,.,.,.,.
O=[N+]([O-])c1ccc(O)c(CSc2nnnn2-c2ccccc2)c1,.,.,i,-6.1*,30%*,i
Cc1nc([N+](=O)[O-])c(N2CCOCC2)n1Cc1ccccc1,8,-12,i,i,.,.
CCn1c(SCC(=O)NCC(=O)Nc2ccc(F)cc2)nnc1-c1cccs1,2,-3,i,-6*,i,i
Cc1ccc(C(C)C(=O)N2CCc3c(nc(N4CCOCC4)[nH]c3=O)C2)cc1 (stereo unspecified),.,-14,.,.,.,.
CCCOc1ccc(C(C)=O)cc1CC(C(=O)OCC)C(=O)OCC,6,26,i,-5*,i,i
Cc1ccc(-c2cc(C(=O)Nc3ccc4c(c3)OCO4)no2)cc1,11,-10,.,.,.,.
CCOc1cc(/C=N/NC(=O)c2ccc(CN3CCOCC3)cc2)ccc1OC,10,-5,i,-9*,i,i
CC(SCC(=O)O)c1nc2ccccc2[nH]1 (stereo unspecified),3,21,i,-5.7*,i,i
COc1ccc2[nH]c3c(Cl)ncnc3c2c1,14,6,i,i,.,.
O=c1[nH]cnc2c1nc(NCc1ccccc1)n2C1O[C@@H](CO)[C@H](O)[C@@H]1O (stereo partly specified),.,.,i,i,.,.
CC(O)c1cccc(NC(=O)CC(c2ccccc2)c2ccccc2)c1 (stereo unspecified),.,.,i,-7.5*,45%*,i
CCCCc1cc(O)c(CCCC)c(O)c1,19,-44,i,-5.2*,67%*,i
CC(C)(C)C(=O)Nc1scc(-c2ccc(-c3ccccc3)cc2)c1C(=O)O,.,.,i,-7.5*,37%*,i
CCn1c(=O)c2ccccc2n2c(SCC(=O)N3CCCCCC3)nnc12,7,-8,.,.,.,.
O=c1cc(CSc2nc3cc(Cl)ccc3o2)nc2sccn12,11,-7,i,-5.4*,51%*,i
O=C1/C(=C\c2ccncc2)CCc2ccccc21,.,.,i,i,.,.
SMILES,PGE2 EP2 inh,EP2 modulator,CHT PAM,CHT block,CHT inh conf,HEK293 CHT ctr
Cc1ccc2cc(CN(C(=O)c3cccs3)C3CCCC3)c3nnnn3c2c1,21,34,.,.,.,.
C=CCNc1oc(-c2cccs2)nc1C#N,5,-16,i,i,.,.
Cc1ccc(NC(=S)N(Cc2ccco2)C(C)c2cccs2)c(Cl)c1 (stereo unspecified),4,36,i,i,.,.
CCCCCc1cc(O)c2c(C)cc(=O)oc2c1,5,-8,i,i,.,.
O=C(N/N=C/c1cccc(Oc2ccccc2)c1)c1cccc(O)c1,.,.,i,-5.3*,67%*,i
CCc1nnc(NC(=O)CSc2ncc(-c3ccccc3)n2C)s1,5,3,i,-5.5*,65%*,i
